Assay [1] has as its system PRMT1 (protein arginine N-methyltransferase 1). As to the kind of experiment: PRMT1 binders on small-molecule microarrays, primary screen, biochemical, small-molecule microarray, 635 nm fluorescence (AID 1088).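 Further: binding of Prmt1 protein to compounds spotted on small-molecule microarray slides.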 The conditions noted are these: small-molecule microarray binding, higher = more signal.
Assay [2] can be described thus: yeast growth modulation, basal conditions, primary screen, YJM789 clinical isolate, OD600, 24 h (AID 1089).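 Further: growth of clinical yeast isolate S. cerevisiae YJM 789 seeded 1000 cells per well; test concentration not given here.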 The conditions noted are these: S. cerevisiae YJM789 growth, higher = more signal, called active from +8 up or from −8 down.
Assay [3] can be described thus: fission yeast growth modulation, primary screen, strain 972, OD600, 24 h, no modulator (AID 1090).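 Further: basal condition with compound alone and no growth modifier present; test concentration not given here.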 The conditions noted are these: S. pombe 972 growth, higher = more signal, called active from +8 up or from −8 down.
Assay [4] in a line: S. cerevisiae growth modulation with rapamycin, primary screen, strain BY4716, OD600, 96 h (AID 1091). Further: test concentration not given here. The conditions noted are these: higher = more signal, called active from +8 up or from −8 down.
The target in assay [5] is Torsin-1A-interacting protein 2 (Homo sapiens) (UniProt Q8NFQ8). As to the kind of experiment: LULL1 binders on small-molecule microarray, primary screen, cell lysate, human LULL1 lysate, 635/667 nm fluorescence (AID 1092).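 Further: probe is lysate of COS7 cells overexpressing human LULL1; score merges per-feature 667 nm fluorescence with signal-to-noise.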 The conditions noted are these: hLULL1 lysate binding, 635 nm fluorescence, higher = more signal.
Sequence of Torsin-1A-interacting protein 2 (Homo sapiens) (Q8NFQ8 whole entry, looked up): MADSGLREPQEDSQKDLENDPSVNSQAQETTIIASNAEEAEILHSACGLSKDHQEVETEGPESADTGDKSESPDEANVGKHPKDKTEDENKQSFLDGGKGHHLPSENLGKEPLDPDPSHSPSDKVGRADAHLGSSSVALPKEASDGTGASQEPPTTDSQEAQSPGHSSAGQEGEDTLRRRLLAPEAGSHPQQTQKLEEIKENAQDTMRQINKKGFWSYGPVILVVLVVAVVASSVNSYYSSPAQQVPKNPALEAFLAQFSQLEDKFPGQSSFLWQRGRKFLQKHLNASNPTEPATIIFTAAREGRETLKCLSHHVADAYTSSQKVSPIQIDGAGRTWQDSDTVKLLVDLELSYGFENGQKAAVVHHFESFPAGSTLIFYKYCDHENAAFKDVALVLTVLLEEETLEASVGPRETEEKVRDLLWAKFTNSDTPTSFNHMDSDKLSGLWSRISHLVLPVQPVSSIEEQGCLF
Assay [6] in a line: E. coli growth modulation, two-sided OD650, primary screen, E. coli filamentation project, strain DRC41, 24 h (AID 1093).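 Further: MC1000 strain lacking acrAB efflux and sulA so SOS filamentation is blocked; test concentration not given here.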 The following applies: OD650, 24 h, higher = more signal, called active from +8 up or from −8 down.
Assay [7] in a line: small-molecule microarray binders of probe aLefty2, primary screen, biochemical, biotinylated probe, 635/667 nm fluorescence (AID 1094).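 Further: score merges spot fluorescence near 667 nm with spot signal-to-noise ratio.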 The following applies: higher = more signal.
For assay [8], the system named is Noggin (protein binding on small-molecule microarray). As to the kind of experiment: Noggin binders on small-molecule microarray, primary screen, biochemical, 635/667 nm fluorescence (AID 1095).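 Further: score merges 667 nm feature fluorescence with signal to noise over triplicate slides.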 The following applies: 635 nm fluorescence, higher = more signal.
The target of assay [9] is Neurogenic locus notch homolog protein 3 (Homo sapiens) (UniProt Q9UM47). As to the kind of experiment: NOTCH3 binders on small-molecule microarray, primary screen, biochemical, 635/667 nm fluorescence (AID 1096). The following applies: NOTCH3 binding, 635 nm fluorescence, higher = more signal.
Sequence of Neurogenic locus notch homolog protein 3 (Homo sapiens) (Q9UM47 whole entry, looked up): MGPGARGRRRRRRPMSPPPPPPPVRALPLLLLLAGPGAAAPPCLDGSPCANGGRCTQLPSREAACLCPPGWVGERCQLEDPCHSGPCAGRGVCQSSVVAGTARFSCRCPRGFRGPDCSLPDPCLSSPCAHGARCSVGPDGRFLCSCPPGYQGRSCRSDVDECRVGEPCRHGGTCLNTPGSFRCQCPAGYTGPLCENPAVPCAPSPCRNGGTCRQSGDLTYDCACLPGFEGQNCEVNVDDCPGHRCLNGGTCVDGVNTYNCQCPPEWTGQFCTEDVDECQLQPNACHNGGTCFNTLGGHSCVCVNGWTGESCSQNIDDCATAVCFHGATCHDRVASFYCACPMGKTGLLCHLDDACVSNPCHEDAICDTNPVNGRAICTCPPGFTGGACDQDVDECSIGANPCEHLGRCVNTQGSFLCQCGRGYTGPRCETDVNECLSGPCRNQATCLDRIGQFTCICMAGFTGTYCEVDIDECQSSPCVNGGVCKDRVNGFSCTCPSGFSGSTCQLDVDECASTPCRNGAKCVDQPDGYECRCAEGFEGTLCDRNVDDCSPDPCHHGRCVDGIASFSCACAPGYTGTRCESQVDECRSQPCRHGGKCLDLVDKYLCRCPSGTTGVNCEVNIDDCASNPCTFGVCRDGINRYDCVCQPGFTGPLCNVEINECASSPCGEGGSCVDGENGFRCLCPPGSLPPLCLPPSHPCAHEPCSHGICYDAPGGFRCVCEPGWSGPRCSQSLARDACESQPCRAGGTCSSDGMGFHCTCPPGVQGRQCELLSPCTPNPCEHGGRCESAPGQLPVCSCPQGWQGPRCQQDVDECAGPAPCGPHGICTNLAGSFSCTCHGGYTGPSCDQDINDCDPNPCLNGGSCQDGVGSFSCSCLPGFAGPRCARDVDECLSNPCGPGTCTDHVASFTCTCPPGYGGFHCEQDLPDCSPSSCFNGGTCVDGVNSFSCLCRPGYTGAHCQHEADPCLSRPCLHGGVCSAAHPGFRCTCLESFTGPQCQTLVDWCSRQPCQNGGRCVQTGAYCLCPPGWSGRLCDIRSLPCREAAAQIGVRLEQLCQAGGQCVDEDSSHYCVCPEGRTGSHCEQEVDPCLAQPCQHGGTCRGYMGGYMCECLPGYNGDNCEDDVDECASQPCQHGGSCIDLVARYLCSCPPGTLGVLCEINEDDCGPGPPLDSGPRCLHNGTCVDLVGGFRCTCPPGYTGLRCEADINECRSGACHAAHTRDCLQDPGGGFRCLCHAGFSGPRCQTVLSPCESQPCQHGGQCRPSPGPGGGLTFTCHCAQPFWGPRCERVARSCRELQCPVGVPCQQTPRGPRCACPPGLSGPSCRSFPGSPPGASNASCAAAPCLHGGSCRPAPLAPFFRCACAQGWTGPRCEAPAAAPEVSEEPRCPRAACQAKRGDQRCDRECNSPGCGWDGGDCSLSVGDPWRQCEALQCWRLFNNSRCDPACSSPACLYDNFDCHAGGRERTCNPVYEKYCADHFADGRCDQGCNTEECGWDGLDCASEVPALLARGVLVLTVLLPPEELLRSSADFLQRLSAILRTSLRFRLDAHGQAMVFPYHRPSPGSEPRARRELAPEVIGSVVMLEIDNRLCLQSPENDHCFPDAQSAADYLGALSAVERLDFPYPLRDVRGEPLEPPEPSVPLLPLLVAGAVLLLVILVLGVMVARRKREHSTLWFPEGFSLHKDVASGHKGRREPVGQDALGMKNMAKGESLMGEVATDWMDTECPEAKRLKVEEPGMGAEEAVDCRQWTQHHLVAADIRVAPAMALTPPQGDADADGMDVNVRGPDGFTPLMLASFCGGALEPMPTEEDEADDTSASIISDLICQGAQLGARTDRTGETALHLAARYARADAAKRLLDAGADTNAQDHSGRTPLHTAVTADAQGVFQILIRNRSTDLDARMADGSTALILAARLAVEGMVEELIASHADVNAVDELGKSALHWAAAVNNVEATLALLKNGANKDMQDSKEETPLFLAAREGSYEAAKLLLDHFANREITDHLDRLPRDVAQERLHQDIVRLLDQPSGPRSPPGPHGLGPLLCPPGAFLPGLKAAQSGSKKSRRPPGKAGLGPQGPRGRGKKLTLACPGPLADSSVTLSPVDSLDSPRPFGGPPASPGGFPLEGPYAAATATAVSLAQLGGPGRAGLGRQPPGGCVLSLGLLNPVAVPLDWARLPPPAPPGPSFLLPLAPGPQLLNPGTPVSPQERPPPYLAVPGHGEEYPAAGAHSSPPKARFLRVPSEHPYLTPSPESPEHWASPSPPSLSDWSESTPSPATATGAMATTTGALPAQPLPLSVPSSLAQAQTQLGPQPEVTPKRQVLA
The nature of assay [10]: small-molecule microarray binders of probe aEGFR, primary screen, biochemical, biotinylated probe, 635/667 nm fluorescence (AID 1097).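 Further: probe is a biotinylated anti-EGFR antibody binding compounds printed on slides; score combines fluorescence near 667 nm and signal to noise of each spot.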 The following applies: higher = more signal.
Assay [11] has as its system Plasmodium falciparum Sir2 (PF13_0152, Sir2A). As to the kind of experiment: pfSir2 binders on small-molecule microarrays, primary screen, biochemical, small-molecule microarray, 635 nm fluorescence (AID 1098).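 Further: score merges spot fluorescence intensity with its signal-to-noise ratio.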 The following applies: small-molecule microarray binding, fluorescence 635 nm; higher = more signal.
Assay [12] can be described thus: small-molecule microarray binders of probe aDKK1, primary screen, biochemical, biotinylated probe, 635/667 nm fluorescence (AID 1099).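 Further: score merges 667nm spot fluorescence with signal to noise across triplicate slides; reference of the scale not given here.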 The following applies: higher = more signal.
The nature of assay [13]: small-molecule microarray binders of probe aCHRDL2, primary screen, biochemical, biotinylated probe, 635/667 nm fluorescence (AID 1100). The conditions noted are these: higher = more signal.
A short description of assay [14]: splicing luciferase reporter signal modulators, primary screen, spliceosome inhibition project, cell-based, HEK293, splice +/- reporter (AID 1101).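 Further: HEK293 cells carrying a splicing-competent luciferase reporter gene; test concentration not given here.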 The following applies: luminescence, 24 h, higher = more signal, called active from +8 up or from −8 down. Background: Reporter assays use an easily measured gene product as a stand-in for the process of interest.
The target of assay [15] is Fibroblast growth factor 10 (Homo sapiens) (UniProt O15520). As to the kind of experiment: FGF10 binders on small-molecule microarrays, primary screen, biochemical, small-molecule microarray, 635 nm fluorescence (AID 1102). The following applies: FGF10 binding, fluorescence 635 nm, higher = more signal.
Sequence of Fibroblast growth factor 10 (Homo sapiens) (O15520 whole entry, looked up): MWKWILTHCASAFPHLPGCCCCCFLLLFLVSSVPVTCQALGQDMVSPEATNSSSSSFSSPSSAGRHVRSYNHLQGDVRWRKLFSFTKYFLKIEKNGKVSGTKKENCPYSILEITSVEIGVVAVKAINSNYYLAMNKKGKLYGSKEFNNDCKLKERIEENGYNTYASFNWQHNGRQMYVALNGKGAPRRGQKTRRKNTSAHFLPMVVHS
Assay [16] deals with glycogen synthase kinase-3 (GSK3A per assay name; protocol says GSK3B). As to the kind of experiment: GSK3 binders on small-molecule microarrays, primary screen, biochemical, small-molecule microarray, 635 nm fluorescence, GSK3A (AID 1103). Further: the record names both GSK3A and GSK3B. The following applies: small-molecule microarray binding, fluorescence 635 nm; higher = more signal.
Assay [17] concerns the target Epidermal growth factor receptor (Homo sapiens) (UniProt P00533). As to the kind of experiment: EGFR binders on small-molecule microarrays, primary screen, biochemical, small-molecule microarray, 635 nm fluorescence (AID 1104).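 Further: score merges 667 nm emission intensity with spot signal to noise over triplicate slides.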 The conditions noted are these: EGFR binding, higher = more signal.
Assay [18] addresses Follistatin-related protein 3 (Homo sapiens) (UniProt O95633). As to the kind of experiment: FSTL3 binders on small-molecule microarrays, primary screen, biochemical, small-molecule microarray, 635 nm fluorescence (AID 1105).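 Further: score merges emission near 667 nm and signal to noise per printed spot across three slides.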 The conditions noted are these: FSTL3 binding, higher = more signal.
Assay [19] deals with Dickkopf-related protein 1 (Homo sapiens) (UniProt O94907). As to the kind of experiment: DKK1 binders on small-molecule microarrays, primary screen, biochemical, small-molecule microarray, 635 nm fluorescence scan (AID 1106).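 Further: score merges emission near 667 nm with signal to noise over three replicate slides.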 The following applies: DKK1 binding, higher = more signal.
Sequence of Dickkopf-related protein 1 (Homo sapiens) (O94907 whole entry, looked up): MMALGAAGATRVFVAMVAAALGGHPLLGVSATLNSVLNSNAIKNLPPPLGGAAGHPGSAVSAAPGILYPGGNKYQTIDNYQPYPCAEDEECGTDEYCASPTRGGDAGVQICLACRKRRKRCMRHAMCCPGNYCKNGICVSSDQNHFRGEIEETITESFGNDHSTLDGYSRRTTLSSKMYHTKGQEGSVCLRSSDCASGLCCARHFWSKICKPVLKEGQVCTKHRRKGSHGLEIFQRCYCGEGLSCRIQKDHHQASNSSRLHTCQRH
The subject of assay [20] is Inhibin beta A chain (activin A). As to the kind of experiment: INHBA (activin A) binders on microarrays, primary screen, biochemical, small-molecule microarray, 635 nm fluorescence scan (AID 1107).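 Further: mouse activin A protein probed at 4.33 µg/mL on printed slides; score merges bound-protein fluorescence near 667 nm with spot signal-to-noise.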 The following applies: small-molecule microarray binding, higher = more signal.

The source made the active and inactive calls.

Sequence of Follistatin-related protein 3 (Homo sapiens) (O95633 whole entry, looked up): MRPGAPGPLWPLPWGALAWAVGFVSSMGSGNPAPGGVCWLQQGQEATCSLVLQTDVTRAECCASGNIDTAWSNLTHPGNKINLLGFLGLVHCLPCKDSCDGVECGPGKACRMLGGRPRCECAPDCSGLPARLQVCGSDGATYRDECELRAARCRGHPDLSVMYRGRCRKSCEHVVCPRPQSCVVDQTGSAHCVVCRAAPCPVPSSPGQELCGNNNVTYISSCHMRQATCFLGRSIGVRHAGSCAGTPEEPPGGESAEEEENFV
Sequence of Epidermal growth factor receptor (Homo sapiens) (P00533 whole entry, looked up): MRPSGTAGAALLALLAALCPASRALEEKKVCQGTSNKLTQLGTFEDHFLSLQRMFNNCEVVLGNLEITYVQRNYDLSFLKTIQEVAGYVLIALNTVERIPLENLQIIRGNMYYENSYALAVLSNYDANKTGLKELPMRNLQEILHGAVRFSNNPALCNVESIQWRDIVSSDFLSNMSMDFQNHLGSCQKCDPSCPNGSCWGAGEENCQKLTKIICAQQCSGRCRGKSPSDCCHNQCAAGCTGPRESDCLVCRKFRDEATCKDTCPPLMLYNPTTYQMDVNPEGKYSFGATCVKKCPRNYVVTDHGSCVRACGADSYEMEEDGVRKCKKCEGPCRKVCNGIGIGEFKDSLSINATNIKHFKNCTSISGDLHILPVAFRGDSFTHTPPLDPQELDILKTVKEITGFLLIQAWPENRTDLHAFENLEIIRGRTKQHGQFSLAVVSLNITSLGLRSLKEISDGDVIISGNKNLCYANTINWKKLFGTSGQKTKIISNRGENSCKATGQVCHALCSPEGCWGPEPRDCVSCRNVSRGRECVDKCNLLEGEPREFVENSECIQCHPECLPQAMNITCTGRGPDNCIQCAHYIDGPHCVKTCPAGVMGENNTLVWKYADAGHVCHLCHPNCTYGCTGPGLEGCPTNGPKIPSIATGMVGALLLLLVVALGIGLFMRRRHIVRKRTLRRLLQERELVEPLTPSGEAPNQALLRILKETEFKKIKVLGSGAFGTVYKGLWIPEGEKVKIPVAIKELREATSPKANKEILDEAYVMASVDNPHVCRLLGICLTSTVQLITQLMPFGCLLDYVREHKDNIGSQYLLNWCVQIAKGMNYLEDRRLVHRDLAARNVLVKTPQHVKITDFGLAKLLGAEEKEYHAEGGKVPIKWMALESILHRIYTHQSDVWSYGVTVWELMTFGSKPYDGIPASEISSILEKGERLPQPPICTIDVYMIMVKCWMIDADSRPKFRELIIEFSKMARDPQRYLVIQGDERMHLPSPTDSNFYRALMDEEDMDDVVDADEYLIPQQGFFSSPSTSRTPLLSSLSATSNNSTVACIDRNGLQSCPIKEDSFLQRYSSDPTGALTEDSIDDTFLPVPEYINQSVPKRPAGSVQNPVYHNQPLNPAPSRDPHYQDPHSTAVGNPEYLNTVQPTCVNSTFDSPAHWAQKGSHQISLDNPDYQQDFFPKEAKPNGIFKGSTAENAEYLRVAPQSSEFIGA

With `CCCNC(=O)[C@@]1(C)c2ccccc2C(=O)N(Cc2cc(C(F)(F)F)cc(C(F)(F)F)c2)[C@H]1c1ccc(CO)cc1`, the composite z-score in [1] is 1.43; in [5] it was 2.59; in assay [7], -0.119; in assay [8] it was -0.675; in assay [9], -0.131; in assay [10], -0.137. The composite z-score in [11] was 0.0609; in assay [12], 0.21; in [13], 0.608; in [15], -0.0617; in assay [16], -0.196; in [17] it was -0.708. Besides, the composite z-score in assay [18] was -0.808; in assay [19], -0.408; in [20], -0.605. In addition, the z-score in assay [2] is 0.0841 (inactive); in assay [3], -0.25 (inactive); in assay [4], -0.49 (inactive); in assay [6] it was -0.667 (inactive); in assay [14] it was -0.542 (inactive).
For the compound `Cc1ccc(N2C(=O)c3ccccc3[C@@H](C(=O)NCC(C)C)[C@@H]2c2ccc(CO)cc2)nc1`, the composite z-score was 0.137 in [1]; 2.32 in assay [5]; -0.186 in assay [7]; -0.479 in assay [8]; -1.03 in assay [9]; -0.298 in assay [10]. For the same compound, the composite z-score is 1.48 in assay [11]; -0.244 in assay [12]; 0.544 in assay [13]; -0.617 in assay [15]; -0.813 in assay [16]; -1.26 in assay [17]. The composite z-score in assay [18] was -1.19; in assay [19], -0.52; in assay [20], 0.244. Besides, the z-score was 0.229 (inactive) in assay [2]; 0.0994 (inactive) in assay [3]; -0.456 (inactive) in [4]; 0.409 (inactive) in assay [6]; 0.337 (inactive) in assay [14].
For `C=CCC(OC(C)=O)[C@@H]1[C@@H](N(Cc2cc3ccccc3o2)C(=O)c2cccc3ccccc23)c2cc(OCCCO)ccc2N1C(=O)Cc1ccc2ccccc2c1` (stereo not given in full), the composite z-score was 0.37 in assay [1]; 0.797 in assay [5]; -0.0898 in assay [7]; -0.233 in assay [8]; -0.164 in assay [9]; -0.123 in [10]. Also, the composite z-score is 0.53 in [11]; 0.224 in assay [12]; 0.471 in assay [13]; 0.0259 in [15]; -0.925 in assay [16]; -0.221 in [17]. In addition, the values for the composite z-score in assay [18], in assay [19] and in [20] were 0.0969, -0.0207 and 1.02, respectively. The z-score in assay [2] was 0.263 (inactive); in assay [3] it was 0.246 (inactive); in assay [4], 0.445 (inactive); in [6], 0.117 (inactive); in [14], -0.904 (inactive).
For the compound `O=C(CS)NCCCCCCNC(=O)[C@H]1C[C@H]2C(=O)N3CCC[C@H]3C(=O)N2[C@H]1c1ccc(O)cc1`, the composite z-score was 1.42 in [1]; 2.22 in assay [5]; -0.0845 in [7]; 1.21 in [8]; 0.905 in [9]; -0.208 in assay [10]. In addition, the composite z-score in [11] was 1.63; in assay [12] it was 0.104; in assay [13], 0.0018; in assay [15], 0.732; in assay [16], -0.477; in assay [17], -0.154. Besides, the composite z-score is 0.972 in assay [18], 0.317 in assay [19] and 0.487 in [20]. Besides, the z-score in assay [2] is -0.637 (inactive); in [3] it was 0.0932 (inactive); in assay [4], 0.369 (inactive); in [6], -0.506 (inactive); in assay [14], 1.46 (inactive).
Regarding `C=C(/C(=C/C[C@@H](OC(=O)c1ccncc1)c1ccc(CO)o1)c1cc(C(=O)OC)ccc1OC)C(C)C`, the composite z-score was 1.53 in assay [1]; 2.47 in [5]; -0.129 in assay [7]; 0.855 in assay [8]; 1.03 in [9]; 0.0073 in [10]. The composite z-score in assay [11] was 1.32; in assay [12], -0.0623; in assay [13], -0.109; in assay [15] it was 1.3; in assay [16] it was 1.14; in assay [17], 0.439. The composite z-score was 1.13 in assay [18], 0.432 in assay [19] and -0.0326 in assay [20]. Further, the z-score in assay [2] was 0.523 (inactive); in assay [3] it was -1.28 (inactive); in assay [4], -0.414 (inactive); in assay [6], 0.481 (inactive); in assay [14] it was 0.614 (inactive).

Values taken from PubChem BioAssay.
